Sampled rows, rich in hits. Any-hit rate of the full collection: about 0.89%.
AGP1 TOR yeast: modulators of AGP1-GFP expression in yeast TOR pathway, primary screen, cell-based, multiplex flow cytometry, S. cerevisiae, MLPCN library | 3 h; GFP as percent of DMSO wells | 320,000 tested, 0.02% active | GFP response vs DMSO, % at 10 µM;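 active = GFP response relative to DMSO above a set limit, near screen average plus 3 SD, cut at about 150% in these data; inconclusive = fewer than 70 cells counted for the yeast strain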;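 note: median GFP channel fluorescence of the gated AGP1 strain per well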
MEP2-GFP yeast: modulators of MEP2-GFP levels in yeast, primary screen, S. cerevisiae, multiplex flow cytometry, MLPCN library | GFP response vs DMSO, % at 10 µM | 330,000 tested, 0.51% active | S. cerevisiae MEP2-GFP strain, 3 h; 100% = DMSO control level;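 active = GFP response versus DMSO above a set limit, roughly screen mean plus 3 SD, cut at about 180% in these data; inconclusive = fewer than 70 cells counted for a yeast strain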;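 note: median GFP fluorescence of the barcode-gated MEP2-GFP cells per well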
CIT2-GFP yeast: modulators of CIT2-GFP expression in yeast, primary screen, S. cerevisiae, GFP fusion, multiplex flow cytometry, MLPCN library. S. cerevisiae CIT2-GFP strain, 3 h; 100 means same as DMSO wells. GFP response vs DMSO, % at 10 µM. 320,000 tested, 0.065% active;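 active = GFP response relative to DMSO above a set limit, near the screen mean plus 3 SD, cut at about 150% in these data; inconclusive = Fewer than 70 cells measured for a yeast strain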;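 note: ratio of well median GFP fluorescence to mean of DMSO wells on the plate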
RPL19A-GFP yeast: RPL19A-GFP expression modulators in yeast, primary screen, cell-based, S. cerevisiae, multiplex flow cytometry, MLPCN; 330,000 tested, 0.3% active; percent response vs DMSO, % at 10 µM; S. cerevisiae RPL19A-GFP strain, 3 h; hits give low values;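 active = percent response vs DMSO below 50%; inconclusive = fewer than 70 events counted for the yeast strain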;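 note: median channel GFP fluorescence of the barcoded RPL19A-GFP strain; lower means less RPL19A-GFP as with rapamycin TOR inhibition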
LAP4 TOR yeast: modulators of LAP4-GFP expression in yeast, primary screen, S. cerevisiae, multiplex flow cytometry, MLPCN library; 3 h; median GFP as percent of DMSO wells; GFP response vs DMSO, % at 10 µM; 320,000 tested, 0.34% active;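 active = GFP response vs DMSO above a set limit, about the screen mean plus 3 SD, cut at about 150% in these data; inconclusive = under 70 cell events counted for the yeast strain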
Large screens that a line does not name were inactive; [ ] = dose if it differs, or a comment.

CCC(CC)C(=O)NCc1ccc(OC)cc1	none
O=C(CCS(=O)(=O)Cc1ccccc1F)NCCc1ccc(Cl)cc1	AGP1 TOR yeast 162, MEP2-GFP yeast 518, CIT2-GFP yeast 150 (no result: LAP4 TOR yeast)
O=C(NCCO)c1ccccc1O	none
COc1ccc(C2(CNC(=O)c3ccccc3)CCCC2)cc1OC	AGP1 TOR yeast inconclusive, MEP2-GFP yeast 614[may fluoresce violet], CIT2-GFP yeast inconclusive, RPL19A-GFP yeast 37[may fluoresce violet]
COc1cc(/C=C2\C(=N)N3N=C(S(C)(=O)=O)SC3=NC2=O)ccc1OS(=O)(=O)c1ccccc1	AGP1 TOR yeast inconclusive, CIT2-GFP yeast inconclusive, RPL19A-GFP yeast 18[may fluoresce violet]
O=C(OCC(=O)N1CCN(C(=O)c2ccco2)CC1)c1cn(-c2ccccc2)nc1-c1ccccc1	none
CCOC(=O)N1CCC(NC(=O)C2CCCN(S(=O)(=O)c3ccc4c(c3)oc(=O)n4C)C2)CC1 (stereo not given)	none
Clc1ccc(-n2cccc2)cn1	CIT2-GFP yeast 185
Cn1nnnc1SCC(=O)N1CCCc2ccccc21	none
Cc1ccc(NC(=O)c2cnn(-c3ccccc3)c2NC(=O)c2ccco2)cc1	none
CCC(=O)N1CCCc2cc(S(=O)(=O)NCc3cccs3)ccc21	AGP1 TOR yeast inconclusive, MEP2-GFP yeast inconclusive, RPL19A-GFP yeast 21[may fluoresce violet], LAP4 TOR yeast inconclusive (no result: CIT2-GFP yeast)
N#C/C(=C\c1ccc(OCc2ccccc2)cc1)C(=O)Nc1nc2c(s1)CCN(Cc1ccccc1)C2	none
CCCCCCCCOc1ccc(C2OC34CCCCC3C(C#N)(C#N)C2(C#N)C(=N)O4)cc1 (stereo not given)	MEP2-GFP yeast 376[may fluoresce violet], CIT2-GFP yeast inconclusive, RPL19A-GFP yeast 49[may fluoresce violet]
COc1ccc(-n2nc3c(N4CCC(C(=O)NCc5cccc(C)c5)CC4)nnc(C)c3c2C)cc1	AGP1 TOR yeast inconclusive, MEP2-GFP yeast 235[may fluoresce violet], CIT2-GFP yeast inconclusive
CCOC(=O)c1cnn(-c2nc3c(C)cccc3s2)c1C	MEP2-GFP yeast 281[may fluoresce violet], CIT2-GFP yeast inconclusive (no result: AGP1 TOR yeast)
COc1ccc(CNc2nc(-c3cccnc3)nn2C(C)=O)cc1	none
Cc1cc(O)c(C(=O)/C=C/c2cccc([N+](=O)[O-])c2)c(=O)o1	none
CC(C)C(C(=O)NC1CCCC1)N(Cc1ccco1)C(=O)CNS(=O)(=O)c1ccccc1 (stereo not given)	none
Cc1ccc(NC(=O)CCCSc2nc3ccccc3[nH]2)cc1	CIT2-GFP yeast 165
COC(=O)Cc1c(C)c2ccc(OCC(C)=O)c(C)c2oc1=O	none
CCCN1CCN(C(=O)Cn2ncc3c([nH]c4ccc(C)cc43)c2=O)CC1	MEP2-GFP yeast 186[may fluoresce violet], CIT2-GFP yeast inconclusive
CCCCN1C(=O)CN(CCc2ccccc2)C(=O)C1c1ccc(OC)cc1 (stereo not given)	none
S=C(c1ccc(OCc2ccccc2)cc1)N1CCCC1	none
CCOC(=O)C1CCN(S(=O)(=O)c2nc3nc(C)cc(C)n3n2)CC1	none
COc1ccc(C(=O)ON=C2CCN(c3ccc([N+](=O)[O-])cc3)CC2)cc1	LAP4 TOR yeast 150
O=C(C1CCN(Cc2ccc(F)cc2)CC1)N(CCO)Cc1ccccc1	MEP2-GFP yeast 422[may fluoresce violet], CIT2-GFP yeast inconclusive
O=C(CN(Cc1ccccc1Cl)C(=O)c1csnn1)NCc1ccccc1	MEP2-GFP yeast 283[may fluoresce violet], CIT2-GFP yeast inconclusive
CCOc1ccc2nc(NC(=O)CN3CCC(n4nnc5cc(F)ccc54)CC3)sc2c1	AGP1 TOR yeast inconclusive, MEP2-GFP yeast 178[may fluoresce violet], CIT2-GFP yeast inconclusive, LAP4 TOR yeast inconclusive
CC(=O)NCC(=O)NC(C(=O)Nc1ccc2c(c1)OCCO2)c1ccc(C)cc1 (stereo not given)	AGP1 TOR yeast inconclusive, MEP2-GFP yeast inconclusive, CIT2-GFP yeast inconclusive, RPL19A-GFP yeast 40[may fluoresce violet], LAP4 TOR yeast inconclusive
O=C(Nc1c2ccccc2nc2ccccc12)C(Cl)(Cl)Cl	RPL19A-GFP yeast 46
CCN(CC)CCn1c(NS(=O)(=O)c2ccc(C)cc2)nc2ccccc21	none
Cc1ccc(C(=O)Nc2nnc(CC(=O)N/N=C/c3ccncc3)s2)cc1	none
CCS(=O)(=O)N1CCN(S(=O)(=O)c2ccc3c(c2)OCCO3)CC1	AGP1 TOR yeast inconclusive, MEP2-GFP yeast inconclusive, CIT2-GFP yeast inconclusive, RPL19A-GFP yeast 40[may fluoresce violet]
O=c1c(Cl)c(O)c2cccc3c4ccccc4n1c23	none
CC(=O)c1cccc(NC(=O)Cn2c(=O)oc3cc(S(=O)(=O)N4CCCC4)ccc32)c1	none
Cc1cccc(N=c2c([N+](=O)[O-])nn(-c3ccc(Cl)cc3)n2O)c1	LAP4 TOR yeast 154
CCc1cccc(N=c2c([N+](=O)[O-])nn(-c3ccc(Cl)cc3)n2O)c1	none
O=C(/C=C/c1cccs1)N1CCCC1	none
CCCn1nc2cc(C(=O)NCc3ccc4c(c3)OCO4)ccc2c1OCC	none
